About 79,000 compounds went through this panel and 15% of them were active in at least one assay; those are over-represented in the sample as a whole. Calls of active or inactive are those of the source. Rule as the data show it: active = growth inhibition above about 70%; inactive = the rest.
Assay: NCI Yeast Anticancer Drug Screen. Data for the bub3 strain (AID 167)
Details: S. cerevisiae bub3 mutant strain, at 100.0 µM, hits give high values
In short: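 Steps: expose the mutant yeast strain to compound; grow alongside vehicle-treated cultures; measure growth; express inhibition against the vehicle cultures.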

SMILES | growth inhibition
O=C1/C(=C/c2ccccc2)CCCC1CN1CCCCC1 (stereo unspecified) | 97% (active)
C#CCN(Cc1ccc2nc(N)[nH]c(=O)c2c1)c1ccc(C(=O)NC(CCC(=O)O)C(=O)O)cc1 (stereo unspecified) | 43% (inactive)
CCOC1(c2cccc([N+](=O)[O-])c2)c2ccccc2Oc2ccccc21 | 1% (inactive)
O=C(O)CNC(=S)Nc1ccccc1 | 89% (active)
N/C(=N/N=C/c1cc(Br)cc(Br)c1O)NO | 97% (active)
C[Si](C)(C)/C=C/CCNC(C#N)c1ccccc1 (stereo unspecified) | 93% (active)
CCCCCCCCCCCCCCCCOP(=O)(O)OCC(N)C(=O)O (stereo unspecified) | 98% (active)
CC1=C(C(=O)NCc2ccccc2)C(c2ccccc2)C(C(=O)NCc2ccccc2)=C(C)N1 | 94% (active)
O=[N+]([O-])c1cc(S(=O)(=O)Nc2ccccc2)ccc1Nc1ccccc1 | 76% (active)
CCOC(=O)C(Br)C(Br)c1ccccc1Cl (stereo unspecified) | 99% (active)
CCOC(=O)C1=C(C)NC(C)=C(C(=O)OCCNC(=O)c2ccc(N=[N+]=[N-])cc2)C1c1ccccc1C(F)(F)F (stereo unspecified) | 31% (inactive)
Cc1cc(C)c(NC(=S)NC(=O)c2ccccc2)cc1C | 62% (inactive)
CNCCCNc1c2ccccc2nc2cccc([N+](=O)[O-])c12 | 99% (active)
COc1c(O)c(C=O)c(Br)c(C=O)c1O | 97% (active)
Cc1c(C)c(C)c(CSC(=N)N)c(C)c1C | 98% (active)
O=C(CSC(=S)N1CCCCC1)Nc1nc2c(s1)CCCC2 | 85% (active)
CNC(=O)OCc1c(COC(=O)NC)c(-c2ccc(Cl)cc2)n2c1CCC2 | 94% (active)
CC(=O)OC1CC2C(C)(C)C(=O)C=C[C@]2(C)C2CCC3(C)C(=CCC3[C@H](CO)C[C@H](O)C(=O)C(C)(C)O)[C@]12C (stereo partly specified) | 78% (active)

SMILES | growth inhibition
C[C](C)(C)[Ge]([O][Ge]([c]1ccccc1)[c]1ccccc1)([O][Ge]([c]1ccccc1)[c]1ccccc1)[C](C)(C)C | 79% (active)
CCc1c(Cl)c(C)cc(O)c1Cl | 85% (active)
Cc1nc(Nc2ccccc2[N+](=O)[O-])sc1C(=O)CC(=O)C(=O)Nc1c(C(C)C)cccc1C(C)C | 12% (inactive)
O=[N+]([O-])c1cccc2nc3ccccc3c(NCCCn3ccnc3[N+](=O)[O-])c12 | 88% (active)
CCCCCCC(O)CNCc1ccnc2ccc(OC)cc12 (stereo unspecified) | 63% (inactive)
Cc1c2cccc(Sc3ccccc3)c2c2c3c(cccc13)[S+](c1ccccc1)C2 (stereo unspecified) | 87% (active)
C=C1CCC(O)C/C1=C/C=C1\CCCC2(C)C1CCC2C(C)CCCC(C)C (stereo unspecified) | 7% (inactive)
NC1=NNC2(C(N)=N1)c1ccccc1-c1ccccc12 | 97% (active)
COc1cc2cc3c4cc(OC)c(OC)cc4cc[n+]3c(C)c2cc1OC | 9% (inactive)
COC(=O)NC1C(C)OC(OC2C/C=C(/C)C3C=CC4C(OC5CC(OC6CC(O)C(OC7CC(O)C(OC)C(C)O7)C(C)O6)C(O)C(C)O5)C(C)CC(C)C4C3(C)/C(O)=C3\C(=O)OC4(CC(C)C(CO)=CC4/C=C\2C)C3=O)CC1(C)[N+](=O)[O-] (stereo unspecified) | 9% (inactive)
O=C1CSC(c2cccc(Cl)c2)N1c1ccc(-c2ccc(-n3c(-c4ccccc4)nc4ccccc4c3=O)cc2)cc1 (stereo unspecified) | 29% (inactive)
CCOC(=O)C(C(=O)OCC)=P(c1ccccc1)(c1ccccc1)c1ccccc1 | 93% (active)
COc1ccc(N=CN(C)C)c(C)c1 | 94% (active)
Cc1cc(S(=O)(=O)Nc2nnc3cnc4ccccc4n23)c(S)cc1Cl | 32% (inactive)
CN(C)[C@@H]1C(=O)C(C(N)=O)=C(O)[C@@]2(O)C(=O)C3=C(O)c4c(O)cccc4C[C@H]3C[C@@H]12 | 99% (active)
O=[N+]([O-])c1ccc2c(c1)/C(=N/N=C1c3ccccc3Cc3ccccc31)c1cc([N+](=O)[O-])cc([N+](=O)[O-])c1-2 | 91% (active)
Cc1nc2c(Br)cc(Br)cc2c(=O)n1-c1ccccc1NC1OCC(O)C(O)C1O (stereo unspecified) | 96% (active)
Cc1cc(N(CCOS(C)(=O)=O)CCOS(C)(=O)=O)ccc1C=Nc1ccc(-c2nc(Cc3ccccc3)sc2C)cc1 | 98% (active)

Assay: NCI Yeast Anticancer Drug Screen. Data for the wt2 strain (AID 169);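 also: 0% = growth of vehicle-treated yeast cultures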
Details: S. cerevisiae wt2 strain growth inhibition; at 1.2 µM; hits give high values
In short: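 Genetically defined yeast strains from a DNA-repair/cell-cycle panel were used. Compound-exposed yeast growth was measured, and the inhibition was calculated relative to vehicle treatment.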

SMILES | growth inhibition
O=C1/C(=C/c2ccccc2)CCCC1CN1CCCCC1 (stereo unspecified) | 19% (inactive)
C#CCN(Cc1ccc2nc(N)[nH]c(=O)c2c1)c1ccc(C(=O)NC(CCC(=O)O)C(=O)O)cc1 (stereo unspecified) | -9% (inactive)
CCOC1(c2cccc([N+](=O)[O-])c2)c2ccccc2Oc2ccccc21 | 1% (inactive)
O=C(O)CNC(=S)Nc1ccccc1 | -74% (inactive)
C[Si](C)(C)/C=C/CCNC(C#N)c1ccccc1 (stereo unspecified) | -9% (inactive)
CCCCCCCCCCCCCCCCOP(=O)(O)OCC(N)C(=O)O (stereo unspecified) | -17% (inactive)
CC1=C(C(=O)NCc2ccccc2)C(c2ccccc2)C(C(=O)NCc2ccccc2)=C(C)N1 | -1% (inactive)
O=[N+]([O-])c1cc(S(=O)(=O)Nc2ccccc2)ccc1Nc1ccccc1 | -28% (inactive)
COc1cc2ccnc(-c3c4ccccc4c(N)c4c(OC)c(OC)ccc34)c2cc1OC | -2% (inactive)
CCOC(=O)C(Br)C(Br)c1ccccc1Cl (stereo unspecified) | -2% (inactive)
CCOC(=O)C1=C(C)NC(C)=C(C(=O)OCCNC(=O)c2ccc(N=[N+]=[N-])cc2)C1c1ccccc1C(F)(F)F (stereo unspecified) | 0% (inactive)
COc1c(O)c(C=O)c(Br)c(C=O)c1O | -1% (inactive)
Cc1c(C)c(C)c(CSC(=N)N)c(C)c1C | -41% (inactive)
O=C(CSC(=S)N1CCCCC1)Nc1nc2c(s1)CCCC2 | -7% (inactive)
CNC(=O)OCc1c(COC(=O)NC)c(-c2ccc(Cl)cc2)n2c1CCC2 | -31% (inactive)
CC(=O)OC1CC2C(C)(C)C(=O)C=C[C@]2(C)C2CCC3(C)C(=CCC3[C@H](CO)C[C@H](O)C(=O)C(C)(C)O)[C@]12C (stereo partly specified) | -32% (inactive)
CCCCCCOC(=O)NCCOC(=O)Nc1ccccc1 | 1% (inactive)
Cc1nc(Nc2ccccc2[N+](=O)[O-])sc1C(=O)CC(=O)C(=O)Nc1c(C(C)C)cccc1C(C)C | -1% (inactive)
O=[N+]([O-])c1cccc2nc3ccccc3c(NCCCn3ccnc3[N+](=O)[O-])c12 | -16% (inactive)
CCCCCCC(O)CNCc1ccnc2ccc(OC)cc12 (stereo unspecified) | 4% (inactive)
Cc1c2cccc(Sc3ccccc3)c2c2c3c(cccc13)[S+](c1ccccc1)C2 (stereo unspecified) | 6% (inactive)
C=C1CCC(O)C/C1=C/C=C1\CCCC2(C)C1CCC2C(C)CCCC(C)C (stereo unspecified) | -8% (inactive)
NC1=NNC2(C(N)=N1)c1ccccc1-c1ccccc12 | -10% (inactive)
COC(=O)NC1C(C)OC(OC2C/C=C(/C)C3C=CC4C(OC5CC(OC6CC(O)C(OC7CC(O)C(OC)C(C)O7)C(C)O6)C(O)C(C)O5)C(C)CC(C)C4C3(C)/C(O)=C3\C(=O)OC4(CC(C)C(CO)=CC4/C=C\2C)C3=O)CC1(C)[N+](=O)[O-] (stereo unspecified) | -42% (inactive)
COc1ccc(N=CN(C)C)c(C)c1 | -26% (inactive)
O=C(Oc1ccc2c(c1)CN(Cc1ccccc1)CO2)c1ccccc1 | -1% (inactive)
CN(C)[C@@H]1C(=O)C(C(N)=O)=C(O)[C@@]2(O)C(=O)C3=C(O)c4c(O)cccc4C[C@H]3C[C@@H]12 | 9% (inactive)
O=[N+]([O-])c1ccc2c(c1)/C(=N/N=C1c3ccccc3Cc3ccccc31)c1cc([N+](=O)[O-])cc([N+](=O)[O-])c1-2 | 15% (inactive)
Cc1nc2c(Br)cc(Br)cc2c(=O)n1-c1ccccc1NC1OCC(O)C(O)C1O (stereo unspecified) | 2% (inactive)
Cc1cc(N(CCOS(C)(=O)=O)CCOS(C)(=O)=O)ccc1C=Nc1ccc(-c2nc(Cc3ccccc3)sc2C)cc1 | -12% (inactive)

Source: PubChem BioAssay (NCI)
